Assay results taken from PubChem BioAssay AID1053180 (Broad Institute, 2014).
Several values for one entry are separate records, joined by “and”; a condition that tells them apart may be missing. Equal values may be shown once. The campaign covered roughly 9,600 compounds. About 20 (0.2%) were called active. This is one part of a sample in which actives are shown more often than they occur.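 Rule for the calls: active = highest normalized replicate activity of 15 or more, or at least half the replicates reach 15 or more; inactive = neither condition met.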 The source holds several records for some structures; these can differ, active in one and inactive in another.

Assay: activators of Pax4 gene expression, primary screen, RT-PCR, mouse alpha TC1 cells, single point (AID 1053180);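 note: Pax4 Ct normalized to GAPDH with activation seen as lower delta delta Ct; plate controls were plate neutral control wells for no effect and Pax4 plasmid positive control for full effect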
Conditions: Pax4 mRNA qPCR, 6 days, at 10 µM, stronger effect = higher value, 100% = Pax4 plasmid added at qPCR

Row | Structure (SMILES) | activation
1 | N#C[C@@H]1N[C@@H](CO)[C@@H]1c1ccc(C#CC2CCCCC2)cc1 | 0.001% (inactive)
2 | COc1ccccc1S(=O)(=O)N(C)C[C@@H]1OCc2cn(nn2)CCCC(=O)N([C@H](C)CO)C[C@H]1C | 0.001% (inactive)
3 | Cc1cccc(-c2ccc(C3[C@@H]4CN(Cc5cccc(F)c5)C[C@H]3N4)cc2)c1 (some centres not stated) | 50.5% (active) and 0.557% (inactive)
4 | O=S(=O)(c1ccc(F)cc1)N1C[C@@H]2N[C@H](C1)C2c1ccc(/C=C/c2ccccc2)cc1 (some centres not stated) | 8.33% (active) and 0.035% (inactive)
5 | CCN1CC(=O)N2[C@@H](CO)[C@H](c3ccc(Br)cc3)[C@@H]2C1 | 0% (inactive)
6 | Cc1ccc(S(=O)(=O)Nc2cccc3c2O[C@@H](CN(C)C(=O)Nc2ccc(C(F)(F)F)cc2)[C@@H](C)CN([C@H](C)CO)C3=O)cc1 | 0.002% (inactive)
7 | Cc1nn(C)cc1NC(=O)C[C@@H]1CC[C@@H]2[C@H](COc3ccc(NC(=O)c4cccc(F)c4)cc3C(=O)N2C)O1 | 0.0015% (inactive)
8 | Cc1ccccc1S(=O)(=O)N1C[C@@H]2N[C@H](C1)C2c1ccc(-c2cccc(C#N)c2)cc1 (some centres not stated) | 0.966% (inactive) and 11.5% (active)
9 | C[C@@H]1CNC(=O)[C@H](Cc2ccc(C(F)(F)F)cc2)CCn2nncc2COC1 | 0.259% (inactive)
10 | C/C=C/c1ccc(C2[C@H]3CNC[C@@H]2N3C(=O)Nc2ccc(C(F)(F)F)cc2)cc1 (some centres not stated) | 0.016% (inactive) and 0.0105% (inactive)
11 | COc1cc(CN2C[C@@H]3N[C@H](C2)C3c2ccc(-c3ccc(C#N)cc3)cc2)cc(OC)c1 (some centres not stated) | 3.96% (inactive) and 9.29% (active)
12 | Cc1nc(N2[C@@H](C#N)[C@@H](c3ccccc3)[C@@H]2CO)sc1C | 0.0005% (inactive)
13 | CO[C@H]1CN(C)C(=O)c2cc(NC(=O)Nc3cccc(Cl)c3)ccc2OC[C@H](C)N(C(=O)Nc2c(C)noc2C)C[C@@H]1C | 0.004% (inactive)
14 | C[C@@H]1CN([C@@H](C)CO)C(=O)c2ccccc2-c2ccccc2CO[C@@H]1CN(C)C(=O)NC1CCCCC1 | -0.0015% (inactive)
15 | C[C@H]1CN([C@@H](C)CO)C(=O)c2ccccc2-c2ccccc2CO[C@H]1CN(C)Cc1ccc2c(c1)OCCN2C | 0.073% (inactive)
16 | CO[C@H]1CN(C)C(=O)c2cc(NC(=O)C3CCOCC3)ccc2OC[C@H](C)NC[C@@H]1C | 0.0005% (inactive)
17 | CN(C)C(=O)c1ccc(-c2ccc([C@H]3[C@H](C#N)N(C(=O)C4CC4)[C@H]3CO)cc2)cc1 | 0.0005% (inactive)
18 | O=C(CN1CCOCC1)N1CC[C@@H]2[C@@H](CO)Nc3ccc(-c4ccccc4F)cc3[C@@H]21 | 0.001% (inactive)
19 | Fc1cccc(-c2ccc(C3[C@@H]4CN(Cc5cncnc5)C[C@H]3N4)cc2)c1 (some centres not stated) | 0.047% (inactive) and 0.0125% (inactive)
20 | COCCNC(=O)C[C@H]1C[C@@H]2c3cc(NC(=O)CN(C)C)ccc3O[C@@H]2[C@@H](CO)O1 | 0.003% (inactive)
21 | CN(C)C(=O)c1cccc(-c2ccc(C3[C@@H]4CN(Cc5ccccc5F)C[C@H]3N4)cc2)c1 (some centres not stated) | 1.26% (inactive) and 21.9% (active)
22 | C[C@@H]1CN([C@@H](C)CO)C(=O)Cc2cc(NC(=O)C3CCCCC3)ccc2O[C@@H]1CN(C)Cc1ccc(Cl)c(Cl)c1 | 46.5% (active)
23 | CN1C(=O)c2cc(NC(=O)c3cnccn3)ccc2OC[C@@H]2O[C@H](CC(=O)NCC3CCCCC3)CC[C@@H]21 | 0.05% (inactive)
24 | CN1c2ccc(-c3ccccc3)cc2[C@@H]2[C@@H](CCN2C(=O)NC2CCCCC2)[C@H]1CO | 0.001% (inactive)
25 | C[C@H]1CN([C@@H](C)CO)C(=O)c2cccc(NC(=O)c3cnccn3)c2O[C@@H]1CN(C)C(=O)NC1CCCCC1 | 0.0055% (inactive)
26 | C[C@@H]1CN([C@@H](C)CO)C(=O)c2c(c3ccccc3n2C)-c2ccccc2CO[C@H]1CN(C)C(=O)[C@H](Cc1ccccc1)N(C)C | 0.0095% (inactive)

Row | Structure (SMILES) | activation
27 | Cc1ccccc1-c1ccc(C2[C@@H]3CN(Cc4ccc5c(c4)OCO5)C[C@H]2N3)cc1 (some centres not stated) | 0.039% (inactive) and 0.046% (inactive)
28 | CCCNC(=O)N1[C@H](CO)[C@@H](c2ccccc2-c2cccc(C)c2)[C@@H]1C#N | 0.0075% (inactive)
29 | COc1cccc(-c2cccc(-c3nc(C(=O)Nc4ccc(-c5ccccc5)cc4)cc4c3[C@@H](CCO)N(S(=O)C(C)(C)C)C4)c2)c1 (some centres not stated) | 42.4% (active)
30 | COc1ccc(S(=O)(=O)Nc2ccc3c(c2)CC(=O)N([C@H](C)CO)C[C@@H](C)[C@@H](CN(C)Cc2ccc(C(=O)Nc4ccccc4N)cc2)O3)cc1 | 0.03% (inactive)
31 | C/C=C/c1ccc([C@@H]2[C@@H](CO)N3C(=O)CN(Cc4ccc(F)cc4)C[C@@H]23)cc1 | 0.0005% (inactive)
32 | CCCNC(=O)[C@H]1[C@H](CO)[C@H]2Cn3c(ccc(/C=C/c4ccccc4)c3=O)[C@H]2N1CC1CC1 | 0% (inactive)
33 | O=C1CNC[C@@H]2[C@H](c3ccc(-c4ccccc4F)cc3)[C@@H](CO)N12 | 0% (inactive)
34 | C[C@H](CO)N1C[C@H](C)[C@@H](CN(C)Cc2ccc(-c3ccccc3)cc2)Oc2c(NS(C)(=O)=O)cccc2C1=O | -0.001% (inactive)
35 | CN(C)CC(=O)N1[C@H](CO)[C@@H](c2ccc(C#CC3CCCCC3)cc2)[C@@H]1C#N | 0.005% (inactive)
36 | O=C(C[C@@H]1CC[C@H](NC(=O)c2ccc3c(c2)OCO3)[C@@H](CO)O1)NCc1ccc(Oc2ccccc2)cc1 | 0.006% (inactive)
37 | COc1ccc(NC(=O)N[C@H]2CC[C@@H](CCNC(=O)CN3CCOCC3)O[C@H]2CO)cc1 | 0.002% (inactive)
38 | O=C(Nc1ccccc1)N1CC(=O)N2[C@@H](CO)[C@H](c3ccc(C#CC4CCCCC4)cc3)[C@@H]2C1 | 0% (inactive)
39 | CN(C)CC(=O)N1[C@H](C(=O)Nc2nccs2)[C@@H](CO)[C@@H]2Cn3c(ccc(C4=CCCCC4)c3=O)[C@@H]21 | 0% (inactive)
40 | C[C@H](NC(=O)C[C@H]1C=C[C@@H](NC(=O)c2cccnc2)[C@H](CO)O1)c1ccccc1 | 0.0005% (inactive)
41 | COc1cccc(-c2cccc(-c3nc(C(=O)O)cc4c3[C@@H](CCO)N(S(=O)C(C)(C)C)C4)c2)c1 (some centres not stated) | 0% (inactive)
42 | CC(C)[C@H]1COCn2nncc2CC[C@H](C)C(=O)N1 | 0.0005% (inactive)
43 | COc1ccccc1NC(=O)N1CC(=O)N2[C@H](CO)[C@@H](c3ccc(C#CC(C)C)cc3)[C@@H]2C1 | 0.007% (inactive)
44 | C[C@@H]1CN([C@H](C)CO)C(=O)Cc2cc(NS(=O)(=O)c3ccc(Cl)cc3)ccc2O[C@@H]1CN(C)C(=O)Nc1ccc(C(F)(F)F)cc1 | 0.005% (inactive)
45 | O=C(O)[C@H]1[C@H](CO)[C@H]2Cn3c(ccc(-c4cccc(F)c4)c3=O)[C@H]2N1C(=O)c1ccccn1 | 0.0005% (inactive)
46 | O=C(C[C@H]1CC[C@@H]2[C@H](COC[C@H](O)CN2Cc2ccc3c(c2)OCO3)O1)N1CCCCC1 | 0.002% (inactive)
47 | C[C@H]1CN([C@@H](C)CO)C(=O)Cc2cc(NS(=O)(=O)c3ccc(Cl)cc3)ccc2O[C@H]1CN(C)C(=O)Nc1ccc(C(F)(F)F)cc1 | -0.003% (inactive)
48 | O=C(C[C@@H]1C[C@@H]2c3cc(NC(=O)c4ccc5c(c4)OCO5)ccc3O[C@@H]2[C@H](CO)O1)NCCN1CCCCC1 | -0.001% (inactive)
49 | COCC(=O)N1[C@@H](C#N)[C@@H](c2ccccc2C2=CCCC2)[C@@H]1CO | 0.01% (inactive)
50 | O=C(CN1CCOCC1)N[C@@H]1CC[C@@H](CCn2cc(C3CC3)nn2)O[C@@H]1CO | 0.0035% (inactive)
51 | CN(C[C@@H]1[C@@H](c2ccccc2)[C@H](CO)N1CC1CC1)C(=O)c1ccc(F)cc1 | -0.002% (inactive)
52 | O=C(NC[C@@H]1[C@@H](c2ccccc2)[C@@H](CO)N1Cc1ccccn1)C1CCCC1 | -0.003% (inactive)

Row | Structure (SMILES) | activation
53 | O=C(Nc1ccc(F)cc1)N1[C@@H]2CNc3ccccc3[C@@H]2[C@@H]1CO | 0.0065% (inactive)
54 | Fc1ccc(-c2ccc(C3[C@@H]4CN(Cc5ccccc5)C[C@H]3N4)cc2)cc1 (some centres not stated) | 1.66% (inactive) and 0.0585% (inactive)
55 | Cc1noc(C)c1S(=O)(=O)N(C)C[C@H]1Oc2c(NS(=O)(=O)c3cn(C)cn3)cccc2C(=O)N([C@@H](C)CO)C[C@@H]1C | -0.005% (inactive)
56 | CO[C@H]1CN(C)C(=O)c2cc(NC(=O)CC(F)(F)F)ccc2OC[C@@H](C)N(CC2CC2)C[C@@H]1C | -0.0005% (inactive)
57 | CO[C@H](CN(C)Cc1cc(F)ccc1F)[C@@H](C)CN(C(=O)Nc1ccc(C(F)(F)F)cc1)[C@H](C)CO | 0.0245% (inactive)
58 | CCC(=O)N1[C@H](CO)[C@@H]2c3ccccc3N(C(=O)Nc3ccc(Cl)cc3)C[C@@H]21 | -0.0015% (inactive)
59 | O=C(C[C@@H]1CC[C@@H]2[C@H](COC[C@@H](O)CN2CCC(F)(F)F)O1)NCc1ccc2c(c1)OCO2 | -0.005% (inactive)
60 | COc1cccc(CN2C[C@@H]3N[C@H](C2)C3c2ccc(-c3ccccc3C)cc2)c1 (some centres not stated) | 0.0245% (inactive) and 0.039% (inactive)
61 | Cn1cnc(S(=O)(=O)N[C@H]2CC[C@H](CC(=O)NCC3CCCCC3)O[C@@H]2CO)c1 | -0.0005% (inactive)
62 | COc1ccc(S(=O)(=O)N(C)C[C@@H]2Oc3c(NC(=O)c4nc5ccccc5s4)cccc3C(=O)N([C@@H](C)CO)C[C@@H]2C)cc1 | -0.002% (inactive)
63 | C[C@@H]1CCCCO[C@H](CN(C)Cc2ccncc2)[C@H](C)CN([C@@H](C)CO)C(=O)c2cc(NC(=O)Cc3ccccc3)ccc2O1 | -0.0005% (inactive)
64 | Fc1ccccc1-c1ccc(C2[C@@H]3CN(Cc4ccccn4)C[C@H]2N3)cc1 (some centres not stated) | 0.412% (inactive) and 0.0165% (inactive)
65 | C/C=C/c1ccc([C@@H]2[C@H](CO)N(C(C)=O)[C@H]2CNC(=O)c2ccccc2)cc1 | 0.0015% (inactive)
66 | C[C@@H]1CN([C@@H](C)CO)C(=O)CCCn2nncc2CO[C@H]1CN(C)C(=O)c1cc(-c2ccccc2)on1 | 0.0055% (inactive)
67 | COCC(=O)N1CC(=O)N2[C@H](CO)[C@H](c3ccc(-c4ccccc4F)cc3)[C@@H]2C1 | 0% (inactive)
68 | O=C(C[C@H]1C[C@H]2c3cc(NS(=O)(=O)c4ccccc4)ccc3O[C@H]2[C@H](CO)O1)N1CCOCC1 | 0.0015% (inactive)
69 | C/C=C/c1ccc(C2[C@@H]3CN(S(=O)(=O)c4ccccc4F)C[C@H]2N3)cc1 (some centres not stated) | 0.01% (inactive)
70 | COc1ccc(CN(C)C[C@@H]2Oc3ccc(NC(=O)Nc4ccc5c(c4)OCO5)cc3CC(=O)N([C@@H](C)CO)C[C@@H]2C)cc1 | 0.002% (inactive)
71 | C[C@H](CO)N1C[C@H](C)[C@H](CN(C)Cc2ccc3c(c2)OCO3)Oc2ccc(NS(=O)(=O)c3cn(C)cn3)cc2CC1=O | 0.004% (inactive)
72 | CS(=O)(=O)Nc1ccc2c(c1)[C@@H]1C[C@@H](CC(=O)NCc3cc(F)ccc3F)O[C@H](CO)[C@@H]1O2 | 0.007% (inactive)
73 | CO[C@H](CN(C)Cc1ccc2c(c1)OCO2)[C@H](C)CN(C(=O)Nc1ccc(F)cc1)[C@H](C)CO | 0.0005% (inactive)
74 | CCCN1C[C@H](C)[C@H](OC)CN(C)C(=O)c2ccc(NS(=O)(=O)c3cn(C)cn3)cc2OC[C@@H]1C | 0.0005% (inactive)
75 | C[C@@H]1CN([C@H](C)CO)C(=O)c2ccccc2-c2ccccc2CO[C@@H]1CN(C)Cc1ccc2c(c1)OCCN2C | 0.075% (inactive)
76 | N#C[C@@H]1[C@@H](c2ccccc2-c2ccccc2F)[C@H](CO)N1C(=O)Cc1ccccc1 | 0.001% (inactive)
77 | CO[C@H]1CC[C@@H]2CCOc3ccc(C#N)cc3C(=O)N(C)[C@H](C)C(=O)N(C)C[C@@H]1O2 | 0.001% (inactive)
